Reference: PubChem BioAssay AID624040 (The Scripps Research Institute Molecular Screening Center, 2012)
Out of some 360,000 compounds screened, about 2,100 (0.58%) were called active. Shown is part of a subset that was picked to be rich in actives. Unmarked numbers belong to inactive results.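 How the source made its calls: active means inhibition above a per-plate cutoff, the mean of that plate's test compounds plus 3 SD (cut at about 27% in these data); inactive means the rest.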

Biological target: Muscarinic acetylcholine receptor M5 (Homo sapiens) (UniProt P08912)
Sequence (P08912 whole entry, looked up): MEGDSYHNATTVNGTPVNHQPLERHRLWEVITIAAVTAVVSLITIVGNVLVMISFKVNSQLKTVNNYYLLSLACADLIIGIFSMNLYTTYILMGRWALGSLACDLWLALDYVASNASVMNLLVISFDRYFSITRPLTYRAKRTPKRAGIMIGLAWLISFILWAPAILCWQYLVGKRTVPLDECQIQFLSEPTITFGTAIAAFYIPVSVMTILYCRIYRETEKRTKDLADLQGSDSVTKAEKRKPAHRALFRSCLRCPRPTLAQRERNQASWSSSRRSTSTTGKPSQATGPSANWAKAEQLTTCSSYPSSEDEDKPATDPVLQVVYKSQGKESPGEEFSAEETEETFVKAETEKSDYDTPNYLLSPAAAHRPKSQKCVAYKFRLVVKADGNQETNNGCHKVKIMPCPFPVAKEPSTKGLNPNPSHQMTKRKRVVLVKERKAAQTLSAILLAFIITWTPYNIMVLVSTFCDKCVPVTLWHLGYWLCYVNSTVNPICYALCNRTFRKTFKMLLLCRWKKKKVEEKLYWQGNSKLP
Assay: CHRM5 blockers of acetylcholine calcium response – CHO cells, Fluo-8 calcium fluorescence, primary screen (AID 624040);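 further: 0% = acetylcholine EC80 with DMSO and 100% = DMSO without agonist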
Details: CHO-hM5 cells, ACh EC80, at 3 µM, active compounds read high

SMILES	inhibition
CCOC12CC(C)(C)CC(C)(CC3=C1C(=O)CC(C)(C)C3)C2 (configuration not stated)	-1.41%
CCOc1ccc(NC(=O)CSc2nc3ccccc3c(=O)n2Cc2cccs2)cc1	8.62%
CCCCN(C)Cc1c(C)[nH]c2ccc(Cl)cc2c1=O	-2.11%
Nc1c(C(=O)c2cccs2)sc2nsc(SCCN3CCCCC3)c12	47.4% (active)
CC(C)(C)NC(=O)NC(=O)COC(=O)CCC1CCCCC1	-5.64%
COc1cccc(CNC(=O)CCC2CCCN(C(=O)c3ccc(F)c(Cl)c3)C2)c1 (configuration not stated)	-0.63%
Cc1nnc(SCCCCSc2nnc(C)c(=O)[nH]2)[nH]c1=O	-7.67%
O=C(Cc1ccc(Cl)c(Cl)c1)Nc1ccc(SC(F)F)cc1	33.6% (active)
COc1cc(OC)c(OC)cc1CN1CCN(C(=O)c2cccc3ccccc23)CC1	4.24%
COc1ccccc1NC(=O)N(O)C1(C#N)CCCCC1	4.25%
CSCCC(NC(=O)COc1ccccc1)C(=O)Nc1ccc(C)cc1 (configuration not stated)	0.42%
CN(C)Cc1ccccc1C1(O)c2ccccc2CSc2ccccc21 (configuration not stated)	18.8%
CC(C)S(=O)(=O)c1csc(NC(=O)Nc2ccc(Cl)cc2)c1Cl	37.3% (active)
C=CCCN(Cc1ccccc1)S(=O)(=O)c1ccccc1Br	13.3%
CCOc1ccc(-n2c(N)c(C(=O)NCC3CCCO3)sc2=S)cc1 (configuration not stated)	3.05%
OC(c1ccccc1)(c1ccccc1)C1CCN(CCCOc2ccccc2)CC1	97.1% (active)
C[C@H](NC(=O)c1[nH]cnc1C(=O)Nc1nccs1)c1ccccc1	11.9%
COc1cc(C(=O)NCc2nnc(SCC(=O)Nc3nc4ccc(C)cc4s3)o2)cc(OC)c1OC	-2.26%
COc1ccc(NC(=O)COC(=O)c2ccc(NS(=O)(=O)/C=C/c3ccccc3)cc2)cc1	14.2%
CN(CC(=O)Nc1cccc(F)c1)C(=O)C1=COCCO1	11.4%
NC(=O)C1CCN(C(=O)c2ccc(F)c(S(=O)(=O)N3CCOCC3)c2)CC1	13.8%
CC(=O)OC(C)C[N+](C)(C)C (configuration not stated)	95.7% (active)
C/C(=N\NC(=O)c1cccc([N+](=O)[O-])c1)c1cccnc1	0.74%
Cc1ccn2c(=O)c(C(=O)NCCC3=CCCCC3)c(O)nc2c1	2.86%
CC1(C)Cc2nc3sc4c(SCC(=O)NC(c5ccccc5)c5ccccc5)ncnc4c3cc2CO1	-8.35%

SMILES	inhibition
CC1(C)CC(N2CCN(C(c3ccccc3)c3ccccc3)CC2)=CC(=[N+]2CCCCC2)C1	31.9% (active)
COc1ccc(OCCNS(=O)(=O)Cc2ccccc2)cc1	4.63%
COc1ccccc1CNc1nc(Nc2ccccc2Cl)c2sccc2n1	11.1%
CCn1c(CNC(=O)c2cc(OC)c(OC)c(OC)c2)cc2cc(C)ccc21	48% (active)
CCOc1ccc2[nH]c(=O)c(CN(CCCO)S(=O)(=O)c3ccc(F)cc3)cc2c1	11.3%
COc1ccc(CN2CC(C(=O)NC3CCCCC3)CC2=O)cc1 (configuration not stated)	-0.55%
Cc1nc(C)c(C(=O)N(c2ccc(C)c(C)c2)C(C(=O)NCc2ccco2)c2ccccc2)s1 (configuration not stated)	2.62%
c1ccc2c(c1)OCC(CNc1ncnc3nc[nH]c13)O2 (configuration not stated)	46.2% (active)
CC(C[N+](C)(C)C)OC(N)=O (configuration not stated)	74.8% (active)
CSc1nccc(NC(=O)c2ccc(C(C)(C)C)cc2)n1	32.5% (active)
CCOC(=O)c1nc(-c2ccc3c(c2)OCO3)[nH]c1C	3.11%
CCS(=O)(=O)N1CCC(N2CCN(c3ccccc3)CC2)CC1	8.56%
COc1ccc(C(=O)Oc2ccc(-c3nnco3)cc2)cc1S(=O)(=O)N1CCOCC1	15.9%
Cn1c(CCCOc2ccc(Cl)cc2Cl)n[nH]c1=S	6.7%
Cc1nc(CN(C)C(=O)CC2C(=O)NCCN2Cc2ccc(F)cc2)cs1 (configuration not stated)	-22.7%
CC1=C(C(=O)N2CCOCC2)CC(CC(=O)NCc2ccco2)C(=O)N1Cc1ccc(F)cc1 (configuration not stated)	-4.73%
CCN(CC)CCOC(=O)c1ccc(NC(=O)CNC(=O)c2ccccc2)cc1	10.2%
Cc1cc2oc3ccc(NCCC4CCCN4C)cc3c(=O)c2cc1C (configuration not stated)	9.19%
CC(C)OCCCNc1ncnc2c1[nH]c1ccc(F)cc12	36.1% (active)
NC(=O)C1(N2CCCCC2)CCN(C2CC(=O)N(Cc3ccc(N4CCCC4=O)cc3)C2=O)CC1 (configuration not stated)	-5.49%
COc1cccc(-c2ccc(C#N)c(SCC(=O)NCCc3ccc(Cl)cc3)n2)c1	-0.91%
NC1=NC(=O)S/C1=C\c1ccc(O)cc1	-0.48%
O=C(c1ccc(N2CCCC2=O)cc1)N1CCN(c2ccc(C(F)(F)F)cc2[N+](=O)[O-])CC1	29.3% (active)
Cc1ccccc1NS(=O)(=O)CCCCC(Cl)(Cl)Cl	3.5%
COc1c(O)ccc2c1CN1CCc3cc4c(cc3C1C2)OCO4 (configuration not stated)	4.81%

SMILES	inhibition
CCCNC(=O)N1CCN(C(=O)NCCC)CC1	8.13%
O=C(c1cc(C(=O)N2CCN(c3ccc(F)cc3)CC2)cc([N+](=O)[O-])c1)N1CCN(c2ccc(F)cc2)CC1	29.5% (active)
O=C(CCl)Nc1ccc(Sc2ccc(NC(=O)CCl)cc2)cc1	2.24%
O=C(c1ccc(F)cc1)N1CCC(C(=O)N2CCN(S(=O)(=O)c3ccccc3Br)CC2)CC1	4.21%
COCCNC(=O)C1(C)CCCN(Cc2cccc(F)c2)C1 (configuration not stated)	4.07%
O=C(CSc1nc(-c2ccccc2)cs1)Nc1cccc([N+](=O)[O-])c1	14.8%
CCCCCc1c(-c2cccc(Br)c2)ncn1CCc1ccccc1OC	-1.26%
O=C(COc1ncnc2ccccc12)NC(=O)NCc1ccccc1	6.01%
CC(=O)N1CCC(N(C(=O)Nc2ccc(Cl)cc2)C(C)C)CC1	12.4%
COc1ccc(CCNc2nc(C)cc(C)n2)cc1OC	1.9%
Cc1ccc(NC(=O)c2sccc2C)cc1[N+](=O)[O-]	10.3%
CN(C)C1=NC[C@H](Cc2ccccc2)N1CCc1ccc(F)cc1	2.48%
CCCCN1C(N)=NC[C@@H]1CC1CCCCC1	0.65%
O=c1[nH]c2ccccc2n1C1CCN(CCOc2ccccc2)CC1	8.05%
CC(NC(=O)C(=O)Nc1nccs1)c1ccccc1 (configuration not stated)	30.9% (active)
CCCCCc1c(Cc2ccccc2)ncn1CCc1ccccc1OC	30.2% (active)
Cc1csc(NC(=O)CSc2ccc(-c3ccc(F)cc3)nn2)n1	6.55%
COc1ccc(NC(=O)CC2C(=O)NC3CCCCC3N2C(=O)c2ccc(F)cc2)cc1 (configuration not stated)	23.2%
O=C(Cc1ccc(S(=O)(=O)N2CCOCC2)s1)NCCOc1ccccc1F	-4.35%
CCc1noc(C)c1C(=O)Oc1ccc(N(C)S(=O)(=O)c2ccc(C)c(C)c2)cc1	11.9%
CCc1ccc[n+](-c2nc([O-])sc2C=O)c1	9.19%
COC(CCN(C)C)(c1ccccc1)c1ccccc1	11.5%
CCCN(Cc1cc2cccc(C)c2[nH]c1=O)S(C)(=O)=O	-2.81%
O=C(O)c1n[nH]nc1-c1ccccc1	-3.66%
COC(=O)c1ccccc1NC(=O)CN(Cc1ccc(Cl)cc1)S(C)(=O)=O	5.2%

SMILES	inhibition
CCCCN(CCCC)CCNC(=O)CN1C(=O)COc2ccc(S(=O)(=O)N3CCOCC3)cc21	-0.51%
CCCC[C@@H]1CN=C(N)N1CCc1cc(C(F)(F)F)cc(C(F)(F)F)c1	32.4% (active)
Cc1ccc(Cn2cc(CN3CC(N4CCN(C)CC4)CS3(=O)=O)nn2)cc1 (configuration not stated)	0.4%
C=CCN(c1ccccc1C(=O)NCC(=O)OCC)S(=O)(=O)c1ccc(C)cc1	3.91%
COC(=O)/C(C#N)=C/c1occc1C	2.54%
COc1ccccc1CNC(=O)c1ccc(Cl)c(S(=O)(=O)N2CCCC2)c1	-2.46%
CC(C)c1ccc2oc(=O)cc(CN3CCN(Cc4ccccc4)CC3)c2c1	27.9% (active)
CCC(C)(C)NC(=O)CN(C(=O)CCC(=O)Nc1cc(C)ccn1)c1ccc2c(c1)OCCO2	-0.46%
COc1cccc(CNC(=O)CCC2CCCN(C(=O)c3ccoc3C)C2)c1 (configuration not stated)	12.6%
CC(C)(C)[C@H]1C=C(C(=O)NCc2ccccc2)O[C@@H](OCc2ccc(CO)cc2)C1	27% (active)
CCC(C)(C)NC(=O)c1cc([N+](=O)[O-])ccc1N1CCCCC1	6.53%
CN(CC#CCC(c1ccccc1)c1ccccc1)C(C)(C)C	56.4% (active)
Cc1ccc(NC(=O)OCCNC(=O)c2ccncc2)cc1	50% (active)
O=C(NCc1ccco1)C(c1ccncc1)N(C(=O)Cn1nnc2ccccc21)c1ccccc1 (configuration not stated)	9.94%
CCOc1ccc(N2C(=O)CC(N(CCc3ccc(OC)c(OC)c3)C(=S)Nc3ccccc3)C2=O)cc1 (configuration not stated)	30.8% (active)
C#Cc1ccc([C@@H]2C=C(C(=O)O)O[C@H](OCCCCO)C2)cc1	13.8%
Cc1ccc(-c2c[n+](CC(=O)Nc3ccccc3)c3n2CCC3)cc1	2.52%
CCOc1ccc(CN(Cc2ccco2)S(=O)(=O)c2ccc(-n3cnnn3)c(OC)c2)cc1	4.28%
Cc1cc(N2CCCC2)ccc1NC(=O)COc1ccc(Cl)cc1	-1.18%
CC[C@@H](C)[C@@H]1CN([C@@H](C)CN2CCC[C@H]2CN2C(N)=NC[C@H]2C(C)C)C(=N)N1CCc1ccc(Cl)c(Cl)c1	-2.75%
CCN(CC)S(=O)(=O)c1ccc(N(C)Cc2ccc(C(F)(F)F)cc2)nc1	29% (active)
Cc1ccccc1NC(=O)Cc1nc(COC(=O)C(C)(C)Oc2ccc(Cl)cc2)cs1	0.92%
